Molecules are shown by their SMILES. Records with an inconclusive call do not appear. A number with no mark means an inactive call. Calls follow the shape of the dose curve; as a rule, active = well fitted cell-killing curve with a large enough effect; inconclusive = small, poorly fitted or top-dose-only effect; inactive = flat fitted curve, though single readings scatter.
% is scaled to controls: 0 for no effect and ±100 for the full control effect.

This test can be described thus: qHTS of pediatric cancer cell lines to identify multiple opportunities for drug repurposing: Primary screen for control Hh wild type fibroblast cells (AID 1347106).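 Also: a drop in luminescence marks cytotoxicity and a rise apparent proliferation; nearly all actives have a fitted effect of over 55% in size.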 To be noted: Hh wild-type fibroblast viability, CellTiter-Glo luminescence, 48 h; series mostly up to 46 µM; activity change, negative = cytotoxic: at the top concentration. The text has this:
Drug repurposing or repositioning has been offered as a strategy for drug development in oncology programs. This approach has special potential for childhood cancers and other rare or orphan diseases, where the expected return on new drug development has been a disincentive to pharmaceuticals.
In this project we exploit the poly-pharmacology of drugs to discover new indications via phenotypic screening of a panel of 19 well-characterized cell lines derived from solid tumors seen in children and adolescents. The goal is to identify approved drugs with previously unrecognized anticancer properties that has the potential to reveal new mechanisms and biological processes involved in carcinogenesis or drug resistance. We employed a titration-based paradigm (quantitative high-throughput screening or qHTS), where all compounds were tested at multiple concentrations for their effect on cell viability. Concentration-response curves (CRCs) were derived directly from the primary screen, and both potency and efficacy values were used to identify compounds with robust bioactivity profiles. We screened the NIH Chemical Genomics Center (NCGC) Pharmaceutical Collection (NPC) and Mechanism Interrogation Plate (MIPE) small molecule collections of approved and investigational compounds against these cell lines; and measured metabolically active cells after 48 hours of compound treatment as a proxy for cell viability.
Assay Submitter: Nathalia J. Martinez, National Center for Advancing Translational Sciences, National Institutes of Health, Rockville, MD, USA; email: natalia.martinez@nih.gov
[1] Shen, M et al. Quantitative high-throughput phenotypic screening of pediatric cancer cell lines identifies multiple opportunities for drug repurposing. Oncotarget 2017 Dec 19;9(4):4758-4772. PMID 29435139.
The cells were obtained from University of North Carolina (UNC), Pediatric Preclinical Testing Program (PPT), and Coriell Institute (CI).
qHTS cell viability assay:
Cells were assayed in growth media at a density of 500-1,000 cells/well. Five microliters of cells were dispensed into 1,536-well, white, solid-bottom, TC-treated plates (Greiner Bio One) using a multidrop dispenser and incubated at 37 degrees C, 5% CO2, under a humidified atmosphere for 5 hours. Twenty-three nanoliters of compounds and controls (neutral control DMSO or positive control bortezomib at final concentration of 2.3 µM) were subsequently transferred by Kalypsys pintool. For primary screens, the MIPE collection was tested at 11-point dilutions (final concentrations range from 0.78 nM to 46 µM) and the NPC collection at 8-point dilutions (final concentrations range from 0.59 nM to 46 µM). Compounds tested in follow-up screens were assayed at 11-point dilutions. Cells were incubated for 48 hours, followed by addition of 3 µL of CellTiter-Glo (Promega). After a 15 min incubation at room temperature, samples were analyzed for luminescence intensity using a ViewLux High-throughput CCD imager equipped with clear filters.
For orientation: Quantitative high-throughput screening tests each substance at several concentrations.
With `Cc1ccccc1N=Nc1ccc(N=Nc2c(O)ccc3ccccc23)c(C)c1`, the “activity change, negative = cytotoxic” value was 3.22%.
On to `COCC(=O)Nc1c(I)c(C(=O)NCC(O)CO)c(I)c(C(=O)N(C)CC(O)CO)c1I` (stereo not given), for which the “activity change, negative = cytotoxic” value was 8.15%.
The result for `CNCc1ccccc1` reads 10.3%.
For the molecule `C=CCN1C[C@H](C(=O)N(CCCN(C)C)C(=O)NCC)C[C@@H]2c3cccc4[nH]cc(c34)C[C@H]21`, the “activity change, negative = cytotoxic” value is 7.52%.
Turning to `COc1ccccc1Oc1c(NS(=O)(=O)c2ccc(C(C)(C)C)cc2)nc(-c2ncccn2)nc1OCCO`, the “activity change, negative = cytotoxic” value was 14.1%.
As for `Cc1ccsc1C(=CCCN1CCC[C@@H](C(=O)O)C1)c1sccc1C`, the “activity change, negative = cytotoxic” value is 12.2%.
Turning to `COc1ccccc1OC(=O)Oc1ccccc1OC`, the “activity change, negative = cytotoxic” value is 0.0692%.
With `CCc1nnc(NS(=O)(=O)c2ccc(N)cc2)s1` the figure was 11.6%; with `CC(N)CCCC(C)(C)O` (stereo not given), 0.126%.
On to `O=C(c1ccccc1)C(O)c1ccccc1` (stereo not given), for which the “activity change, negative = cytotoxic” value is -3.15%.
For the molecule `CO[C@@]1(NC(=O)C(C(=O)O)c2ccc(O)cc2)C(=O)N2C(C(=O)O)=C(CSc3nnnn3C)CO[C@@H]21` (stereo not given in full), the “activity change, negative = cytotoxic” value was 6.02%.
Take `CCOC(=O)c1cccnc1`: the “activity change, negative = cytotoxic” value was 7.6%.
For the molecule `CC[C@H](C)[C@H](N)C(=O)O`, the “activity change, negative = cytotoxic” value was 17.3%.
For the molecule `O[C@@H]1CO[C@H]2[C@@H]1OC[C@@H]2O`, the “activity change, negative = cytotoxic” value was 4.83%.
For `Cc1ccc(S(=O)(=O)NC(=O)NC2CCCCCCC2)cc1`, the “activity change, negative = cytotoxic” value is 13.4%.
Turning to `COc1ccc(O)cc1`, the “activity change, negative = cytotoxic” value was 13.5%.
The result for `O=C(O)c1ccc(OCCCOc2ccc(C(=O)O)cc2)cc1` reads 17.1%; that for `CC(=O)Oc1cccc(C)c1`, 5.93%; that for `C/C=C/C(=O)N(CC)c1ccccc1C`, 5.02%.
`CCOc1ccc(C(=O)OCCN(CC)CC)cc1`: the “activity change, negative = cytotoxic” value was 3.88%.
`Cc1c(C(=O)NCCO)[n+](=O)c2ccccc2n1[O-]`: the “activity change, negative = cytotoxic” value is 5.1%.
On to `COc1ccc(NS(=O)(=O)c2ccc(N)cc2)nn1`, for which the “activity change, negative = cytotoxic” value is -6.26%.
The result for `COc1cc(C(=O)NCCCCCC(=O)O)cc(OC)c1OC` reads 11.6%.
Take `CC(CN(C)C)C(C)(O)Cc1ccc(Cl)cc1` (stereo not given): the “activity change, negative = cytotoxic” value is 0.943%.
`C/C=C1\[C@H]2C=C(C)C[C@]1(N)c1ccc(=O)[nH]c1C2`: the “activity change, negative = cytotoxic” value was 5.13%.
`CCN[C@H]1CN(CCCOC)S(=O)(=O)c2sc(S(N)(=O)=O)cc21`: the “activity change, negative = cytotoxic” value is 5.7%.
With `NCc1ccc(S(N)(=O)=O)cc1` the figure was -2.8%.
In the case of `C=CCSCC1Nc2cc(Cl)c(S(N)(=O)=O)cc2S(=O)(=O)N1` (stereo not given), the “activity change, negative = cytotoxic” value was -0.963%.
With `Cc1ccc2c(c1)c1c3n2CCNC3CCC1` (stereo not given) the figure was 9.09%.
Turning to `O=C(/C=C/c1ccccc1)OCc1ccccc1`, the “activity change, negative = cytotoxic” value is 6.22%.
With `Nc1ncnc2c1ncn2[C@@H]1O[C@H](COP(=O)(O)O)[C@@H](O)[C@H]1O`, the “activity change, negative = cytotoxic” value is 15%.
Take `CCOC(=O)[C@H](CCc1ccccc1)N[C@@H](C)C(=O)N1Cc2cc(OC)c(OC)cc2C[C@H]1C(=O)O`: the “activity change, negative = cytotoxic” value was 1.28%.
As to `NC(=O)c1ccc([N+](=O)[O-])cc1Cl`, the “activity change, negative = cytotoxic” value is -4.48%.
For the molecule `CCN1CC(CCN2CCOCC2)C(c2ccccc2)(c2ccccc2)C1=O` (stereo not given), the “activity change, negative = cytotoxic” value was 13.4%.
For `Nc1ccc(S(=O)(=O)c2ccc(N)cc2)cc1`, the “activity change, negative = cytotoxic” value was 3.65%.
For `CC(=O)OCC(COC(C)=O)OC(C)=O`, the “activity change, negative = cytotoxic” value is 4.82%.
For `C/C(=C(\CCO)SS/C(CCO)=C(\C)N(C=O)Cc1cnc(C)nc1N)N(C=O)Cc1cnc(C)nc1N`, the “activity change, negative = cytotoxic” value is 18.4%.
As for `CC(=O)Oc1cccc(O)c1`, the “activity change, negative = cytotoxic” value is -0.757%.
Regarding `CCOC(=O)OC(C)OC(=O)[C@@H]1N2C(=O)[C@@H](NC(=O)[C@H](N)c3ccccc3)[C@H]2SC1(C)C` (stereo not given in full), the “activity change, negative = cytotoxic” value was 6.61%.
With `O=C(O)c1ccc[n+]([O-])c1` the figure was -0.157%.

Source of the values: PubChem BioAssay (NCATS).
